Source: PubChem BioAssay AID1159580 (chemical genetic matrix, 2015)
The campaign covered roughly 5,500 compounds. About 2,000 (36%) were called active. About 18% were inconclusive and are not listed. Rule as the data show it: active = normalized growth mostly below about 0.91 (no sharp cut-off); inconclusive = no clear call, values can overlap the other calls; inactive = mostly above about 0.92. Some of the results follow.

Assay: chemical genetic growth profiling, strain panel (AID 1159580);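 also: tested at 20 µM; growth read once vehicle control cultures reached saturation at 30 °C; 1 = growth at the plate median or of vehicle wells; lower values mean less growth of the strain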
Settings: S. cerevisiae deletion strains, growth OD

Measured: normalized growth

COc1cccc2c1CCC1=CC(=O)CC[C@@]12C
inactive: locus YAL013W, strain DEP1, hits give low values 0.996 | locus YAL021C, strain ccr4, hits give low values 1.02 | locus YAL026C, strain drs2, hits give low values 1.01 | locus YAL030W, strain snc1, hits give low values 0.986 | locus YBL061C, strain skt5, hits give low values 0.989 | locus YBR009C, strain hhf1, hits give low values 0.992 | locus YBR021W, strain FUR4, hits give low values 0.966 | locus YBR023C, strain chs3, hits give low values 1.01 | locus YBR171W, strain sec66, hits give low values 0.987 | locus YBR229C, strain ROT2, hits give low values 1 | locus YBR231C, strain swc5, hits give low values 1.02 | locus YBR279W, strain paf1, hits give low values 1 | locus YCL011C, strain gbp2, hits give low values 0.997 | locus YCL016C, strain dcc1, hits give low values 0.999 | locus YCL029C, strain bik1, hits give low values 0.985 | locus YCL069W, strain vba3, hits give low values 0.993 | locus YCR088W, strain abp1, hits give low values 0.994 | locus YDL005C, strain med2, hits give low values 1.02 | locus YDL035C, strain GPR1, hits give low values 0.976 | locus YDL040C, strain nat1, hits give low values 1 | locus YDL074C, strain BRE1, hits give low values 0.944 | locus YDL101C, strain DUN1, hits give low values 1.01 | locus YDL134C, strain PPH21, hits give low values 0.995 | locus YDL185W, strain tfp1, hits give low values 1 | locus YDL192W, strain arf1, hits give low values 0.993 | locus YDR001C, strain nth1, hits give low values 1 | locus YDR069C, strain doa4, hits give low values 0.987 | locus YDR101C, strain arx1, hits give low values 0.981 | locus YDR137W, strain rgp1, hits give low values 1.07 | locus YDR150W, strain NUM1, hits give low values 1 | locus YDR159W, strain sac3, hits give low values 0.997 | locus YDR162C, strain NBP2, hits give low values 0.966 | locus YDR195W, strain ref2 1.04 | locus YDR297W, strain sur2, hits give low values 0.995 | locus YDR318W, strain mcm21, hits give low values 0.973 | locus YDR334W, strain swr1, hits give low values 1.02 | locus YDR335W, strain msn5, hits give low values 1.01 | locus YDR388W, hits give low values 0.989 | locus YDR392W, strain spt3, hits give low values 0.984 | locus YDR502C, strain sam2, hits give low values 0.961 | locus YEL003W, strain gim4, hits give low values 1 | locus YEL037C, strain rad23, hits give low values 0.993 | locus YEL061C, strain CIN8 (second series), hits give low values 1.01 | locus YEL061C, strain CIN8, hits give low values 1 | locus YER015W, strain faa2, hits give low values 1.01 | locus YER016W, strain bim1, hits give low values 1 | locus YER110C, hits give low values 0.983 | locus YER111C, strain swi4, hits give low values 1 | locus YER155C, strain BEM2 (second series), hits give low values 0.989 | locus YER155C, strain BEM2, hits give low values 1 | locus YER167W, strain BCK2, hits give low values 0.996 | locus YFR010W, strain ubp6, hits give low values 1.01 | locus YGL078C, strain dbp3, hits give low values 0.998 | locus YGL086W, strain mad1, hits give low values 0.987 | locus YGL167C, strain pmr1, hits give low values 1 | locus YGL173C, strain kem1, hits give low values 0.993 | locus YGL227W, strain vid30, hits give low values 1.01 | locus YGL240W, strain doc1, hits give low values 0.995 | locus YGL248W, strain PDE1, hits give low values 0.996 | locus YGL253W, strain hxk2, hits give low values 1.02 | locus YGR078C, strain PAC10, hits give low values 0.983 | locus YGR135W, strain pre9, hits give low values 0.939 | locus YGR229C, strain SMI1, hits give low values 0.98 | locus YGR252W, strain gcn5, hits give low values 0.814 | locus YHR013C, strain ard1, hits give low values 0.967 | locus YHR027C, strain rpn1, hits give low values 1.01 | locus YHR030C, strain SLT2, hits give low values 0.994 | locus YHR079C, strain IRE1 (second series), hits give low values 0.973 | locus YHR094C, strain hxt1, hits give low values 0.998 | locus YHR129C, strain ARP1, hits give low values 0.995 | locus YHR142W, strain chs7, hits give low values 0.975 | locus YHR200W, strain rpn10, hits give low values 0.989 | locus YIL066C, strain RNR3, hits give low values 0.955 | locus YIL073C, strain SPO22, hits give low values 0.949 | locus YIL125W, strain kgd1, hits give low values 0.992 | locus YIR030C, strain dcg1, hits give low values 0.983 | locus YJL092W, strain hpr5, hits give low values 1.02 | locus YJL095W, strain BCK1 (second series), hits give low values 1 | locus YJL095W, strain BCK1, hits give low values 0.972 | locus YJL115W, strain asf1, hits give low values 1.01 | locus YJL129C, strain trk1, hits give low values 0.973 | locus YJL134W, strain LCB3, hits give low values 1.01 | locus YJL154C, strain vps35, hits give low values 1 | locus YJL164C, strain tpk1, hits give low values 0.996 | locus YJL166W, strain qcr8, hits give low values 0.987 | locus YJL168C, strain set2, hits give low values 0.984 | locus YJL187C, strain SWE1 (second series), hits give low values 0.989 | locus YJR043C, strain POL32, hits give low values 0.97
